The whole screen tested about 310,000 compounds, of which about 18,000 (5.8%) were called active. Inconclusive results (about 22%) are left out. The sample holds actives, similar compounds and a random draw of the others, so the mix is not that of the screen. Unmarked numbers belong to inactive results. The call rests on the fitted dose curve; in most records, active means well fitted inhibition curve with a large enough effect; inconclusive means small, poorly fitted or top-dose-only effect, or another doubt; inactive means no such curve, though single readings can be large or run the other way.
Experiment: Primary qHTS for delayed death inhibitors of the malarial parasite plastid, 48 hour incubation
Settings: P. falciparum luciferase growth in erythrocytes; series mostly up to 28.7 µM; activity change, negative = inhibition: at the top concentration
Description: The goal of this screen is to discover new antimalarial compounds that act by inhibiting the development of the apicoplast in the malarial parasite Plasmodium falciparum. The biochemical processes that make this organelle essential for erythrocytic stage parasites are not well understood. However, antibiotics such as azithromycin and tetracycline, which target the apicoplast translational machinery, have a potent antimalarial effect.
We have developed a cell-based assay that measures parasite growth based on the expression of an integrated copy of a firefly luciferase reporter. To detect small molecules that cause this "delayed death" phenotype, erythrocytes infected with the luciferase-expressing parasites were incubated with compounds for either one or two generations, corresponding to 48 and 96 hours, respectively. Compounds that inhibit parasite growth in the second generation, but not the first, should be enriched in antimalarials that target the apicoplast. Growth inhibition is detected by a decrease in luciferase activity.
Assay Provider: David Fidock and Eric Ekland, Columbia University
Keywords: NIH Roadmap, MLPCN, MLI, MLSMR, qHTS, NCGC, qHTS, malaria, luciferase, viability
Four microliters of culture medium (RPMI 1640 with 0.5% w/v Albumax (GIBCO), 24 mM sodium bicarbonate and 10 ug/mL gentamycin) were dispensed by a Multi-drop Combi into white solid 1536-well plates (Grenier) and 23 nL compound was added by a pin tool. Four microliters of infected erythrocytes (2% hematocrit, 0.1% parasitemia final concentration) in culture medium were dispensed and the plates incubated for 48 hours at 37 C in 5% CO2. Two microliters of luciferase detection reagent was added and luminescence was detected by a ViewLux (PerkinElmer) reader.
With `CC(C)c1ccc(NC(=O)Cn2ncc3ccccc32)cc1` the “activity change, negative = inhibition” value was 87.8%. For `Cc1ccc(N(C(=O)c2snc(C(N)=O)c2N)C(C(=O)NCC2CCCO2)c2c[nH]c3ccccc23)cc1` (configuration not stated), the Potency was 7.38 µM (active). For `CCc1ccc(OCC(=O)OC(C)C(=O)NC2CC2)cc1` (configuration not stated), the “activity change, negative = inhibition” value was 75.2%. With `O=C(NCCc1ccccc1Cl)C1CCC(=O)N(CCCc2ccccc2)C1` (configuration not stated) the “activity change, negative = inhibition” value was 18%. For `O=C(CSc1ccc(-c2ccc(Br)cc2)nn1)NCC1CCCO1` (configuration not stated), the “activity change, negative = inhibition” value was -7.73%. With `COc1ccc(-c2cc(C(=O)NCCCN3CCOCC3)no2)cc1` the “activity change, negative = inhibition” value was 1.35%. For `COc1ccc(NS(=O)(=O)c2cc(NC(=O)/C=C/c3cc(OC)c(OC)c(OC)c3)ccc2N2CCCCC2)cc1`, the Potency was 1.17 µM (active). With `O=C(Nc1ccc(-c2csc(Nc3cccc(C(F)(F)F)c3)n2)cc1)c1cccc(C(F)(F)F)c1` the Potency was 9.28 µM (active). In the case of `c1ccc(-c2noc(-c3cccs3)n2)nc1`, the “activity change, negative = inhibition” value is reported as 209%. With `O=C(c1ccc2nc(N3CCOCC3)sc2c1)N1CCN(c2ccc(Cl)cc2)CC1` the “activity change, negative = inhibition” value was 9.24%. In the case of `CC(=O)Nc1ccc(N2C(=O)CC(Sc3nccc(C)n3)C2=O)cc1` (configuration not stated), the “activity change, negative = inhibition” value is reported as 120%. For `O=C(NCc1ccc(F)cc1)C1CCN(C(=O)Nc2ccc(F)cc2)CC1`, the “activity change, negative = inhibition” value was 0.721%. In the case of `O=C(Nc1cccc(C(F)(F)F)c1)c1cnccn1`, the “activity change, negative = inhibition” value is reported as 33.4%. With `COCCNC(=O)COc1ccc(C)c(C)c1` the “activity change, negative = inhibition” value was 39.1%. With `Cc1cnc(CN(C)C(=O)C2CCC(=O)N(CCc3cccc(F)c3)C2)[nH]1` (configuration not stated) the “activity change, negative = inhibition” value was 18.4%. With `O=C(NCCCc1ccccc1)C(=O)c1c[nH]c2ccccc12` the “activity change, negative = inhibition” value was 16.7%. For `COc1ccc(Nc2nc(-c3cccnc3)nc3ccccc23)cn1`, the “activity change, negative = inhibition” value was 0%. For `Cc1ccc(S(=O)(=O)N2CCC3(CC2)OCCO3)c(C)c1`, the “activity change, negative = inhibition” value was -0.438%. In the case of `CCCCn1c(SCC(=O)N2CCOCC2)nc2c1c(=O)n(C)c(=O)n2C`, the “activity change, negative = inhibition” value is reported as -6.82%. With `O=C1N=C(N2CCOCC2)S/C1=C\C=C/c1ccccc1` the “activity change, negative = inhibition” value was 123%. With `Cc1ccccc1Nc1c([N+](=O)[O-])ccc2nonc12` the “activity change, negative = inhibition” value was -12.3%. In the case of `CC(OC(=O)CNC(=O)c1ccc(Cl)c([N+](=O)[O-])c1)C(=O)NCc1ccco1` (configuration not stated), the “activity change, negative = inhibition” value is reported as 2.5%. With `CCN(CC(=O)NCc1cccs1)C(=O)c1ccc(OC)c(S(=O)(=O)N2CCOCC2)c1` the “activity change, negative = inhibition” value was 1.87%. For `O=C(COC(=O)Cc1ccccc1F)NCCc1ccccc1`, the “activity change, negative = inhibition” value was 1.67%. In the case of `CCOc1c(Nc2cccc(Cl)c2)c(=O)c1=O`, the Potency is reported as 7.38 µM (active). For `COc1ccc(NC(=O)Cn2ncn3c(cc4ccccc43)c2=O)c(OC)c1OC`, the Potency was 10.4 µM (active). In the case of `O=C(COC(=O)c1ccc(F)cc1)NCCCc1ccccc1`, the “activity change, negative = inhibition” value is reported as 43.7%.
On the % scale 0 is the no-effect control and ±100 the full control effect; potency means the concentration at half of the fitted maximal effect.
